Source: PubChem BioAssay (Tox21)
Records with an inconclusive call do not appear. Where a call stands in place of a potency, no number is given. Unmarked numbers belong to inactive results. Activity calls are given as the source filed them. The call rests on the fitted dose curve; in most records, active means well fitted curve in the direction sought with a large enough effect in the repeat runs; inconclusive means weak or mixed curves; inactive means no such curve, though single readings can be large; an effect the other way counts as inactive or inconclusive.

What was measured:
[1] = target: Cytochrome P450 2D6 (Homo sapiens) (UniProt P10635); test: Cytochrome P450 Family 2 Subfamily D Member 6 (CYP2D6) small molecule antagonists: luciferase reporter qHTS assay (AID 1671196); further: series mostly up to about 120 µM; nearly all actives have a fitted effect of over 50% in size
Cytochrome P450 2D6 (Homo sapiens), sequence (P10635 whole entry, looked up): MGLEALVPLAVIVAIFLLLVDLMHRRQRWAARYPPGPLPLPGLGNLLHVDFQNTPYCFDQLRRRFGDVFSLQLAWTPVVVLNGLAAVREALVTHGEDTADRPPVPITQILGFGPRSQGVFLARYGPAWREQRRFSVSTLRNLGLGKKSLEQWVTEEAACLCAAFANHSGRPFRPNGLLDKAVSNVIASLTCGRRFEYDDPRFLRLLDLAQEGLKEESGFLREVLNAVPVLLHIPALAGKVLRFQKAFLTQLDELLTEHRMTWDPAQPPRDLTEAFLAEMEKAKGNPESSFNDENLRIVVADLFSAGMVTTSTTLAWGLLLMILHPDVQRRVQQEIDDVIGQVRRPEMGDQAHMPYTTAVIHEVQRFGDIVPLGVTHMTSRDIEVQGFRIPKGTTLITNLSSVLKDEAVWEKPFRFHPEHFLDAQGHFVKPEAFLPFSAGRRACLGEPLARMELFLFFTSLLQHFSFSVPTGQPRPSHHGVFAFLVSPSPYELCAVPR
In short: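 Each well received CYP2D6 with its proluciferin substrate and chemical, sat 10 min, then got NADPH regeneration solution for 1 h at room temperature. Luminescence in RLU served as the activity measure.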

[2] = target: Cytochrome P450 2C19 (Homo sapiens) (UniProt P33261); test: Cytochrome P450 Family 2 Subfamily C Member 19 (CYP2C19) small molecule antagonists: luciferase reporter qHTS assay (AID 1671197); further: nearly all actives have a fitted effect of over 65% in size; further: potency means the concentration at half of the fitted maximal effect; on activity change, negative = inhibition: series mostly up to about 120 µM
Cytochrome P450 2C19 (Homo sapiens), sequence (P33261 whole entry, looked up): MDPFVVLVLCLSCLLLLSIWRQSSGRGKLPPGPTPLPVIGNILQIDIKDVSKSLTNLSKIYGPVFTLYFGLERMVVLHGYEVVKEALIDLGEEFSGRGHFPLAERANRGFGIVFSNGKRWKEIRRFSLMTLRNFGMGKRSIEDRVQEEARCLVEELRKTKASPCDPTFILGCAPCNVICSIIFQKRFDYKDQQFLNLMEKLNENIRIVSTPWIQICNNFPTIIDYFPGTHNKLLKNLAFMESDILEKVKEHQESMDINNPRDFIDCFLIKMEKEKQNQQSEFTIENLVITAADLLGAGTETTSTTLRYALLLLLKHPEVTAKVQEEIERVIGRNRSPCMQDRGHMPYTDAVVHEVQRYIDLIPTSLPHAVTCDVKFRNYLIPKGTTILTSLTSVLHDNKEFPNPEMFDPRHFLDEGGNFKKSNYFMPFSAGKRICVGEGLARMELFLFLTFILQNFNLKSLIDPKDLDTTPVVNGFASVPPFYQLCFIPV
In short: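 Quantitative high-throughput screen of the Tox21 library using CYP2C19 with proluciferin substrate. Reaction: NADPH regeneration, 37C, 1 h, after 10 min compound preincubation at room temperature. Readout: luminescence.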

[3] = target: Cytochrome P450 1A2 (Homo sapiens) (UniProt P05177); test: Cytochrome P450 Family 1 Subfamily A Member 2 (CYP1A2) small molecule antagonists: luciferase reporter qHTS assay (AID 1671199); further: nearly all actives have a fitted effect of over 50% in size; further: potency means the concentration at half of the fitted maximal effect; on activity change, negative = inhibition: series mostly up to about 120 µM
Cytochrome P450 1A2 (Homo sapiens), sequence (P05177 whole entry, looked up): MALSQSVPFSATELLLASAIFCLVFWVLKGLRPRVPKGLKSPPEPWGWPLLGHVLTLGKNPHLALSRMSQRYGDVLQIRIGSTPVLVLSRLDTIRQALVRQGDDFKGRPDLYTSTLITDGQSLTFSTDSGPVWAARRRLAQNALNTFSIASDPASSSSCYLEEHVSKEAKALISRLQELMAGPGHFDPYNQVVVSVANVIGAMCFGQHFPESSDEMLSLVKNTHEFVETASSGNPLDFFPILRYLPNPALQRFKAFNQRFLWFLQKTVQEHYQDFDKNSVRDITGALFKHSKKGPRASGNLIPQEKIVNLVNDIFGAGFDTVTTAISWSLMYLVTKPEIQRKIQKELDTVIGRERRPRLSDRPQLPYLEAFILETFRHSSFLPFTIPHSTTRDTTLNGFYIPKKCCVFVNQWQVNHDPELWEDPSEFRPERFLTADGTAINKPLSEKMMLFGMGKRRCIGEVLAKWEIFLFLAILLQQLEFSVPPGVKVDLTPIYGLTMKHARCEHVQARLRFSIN
In short: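 Enzymatic CYP1A2 assay, human, luminescent: 10 min compound–enzyme–substrate preincubation, 1 h NADPH-dependent turnover, 20 min detection step, room temperature throughout. Reduced light indicates lower CYP1A2 activity.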

[4] = target: Voltage-gated inwardly rectifying potassium channel KCNH2 (Homo sapiens) (UniProt Q12809); test: Human Ether-a-go-go-Related Gene (hERG) channel small molecule antagonists: fluorescence cell-based qHTS assay (AID 1671200); further: series mostly up to about 77 µM; nearly all actives have a fitted effect of over 50% in size
Voltage-gated inwardly rectifying potassium channel KCNH2 (Homo sapiens), sequence (Q12809 whole entry, looked up): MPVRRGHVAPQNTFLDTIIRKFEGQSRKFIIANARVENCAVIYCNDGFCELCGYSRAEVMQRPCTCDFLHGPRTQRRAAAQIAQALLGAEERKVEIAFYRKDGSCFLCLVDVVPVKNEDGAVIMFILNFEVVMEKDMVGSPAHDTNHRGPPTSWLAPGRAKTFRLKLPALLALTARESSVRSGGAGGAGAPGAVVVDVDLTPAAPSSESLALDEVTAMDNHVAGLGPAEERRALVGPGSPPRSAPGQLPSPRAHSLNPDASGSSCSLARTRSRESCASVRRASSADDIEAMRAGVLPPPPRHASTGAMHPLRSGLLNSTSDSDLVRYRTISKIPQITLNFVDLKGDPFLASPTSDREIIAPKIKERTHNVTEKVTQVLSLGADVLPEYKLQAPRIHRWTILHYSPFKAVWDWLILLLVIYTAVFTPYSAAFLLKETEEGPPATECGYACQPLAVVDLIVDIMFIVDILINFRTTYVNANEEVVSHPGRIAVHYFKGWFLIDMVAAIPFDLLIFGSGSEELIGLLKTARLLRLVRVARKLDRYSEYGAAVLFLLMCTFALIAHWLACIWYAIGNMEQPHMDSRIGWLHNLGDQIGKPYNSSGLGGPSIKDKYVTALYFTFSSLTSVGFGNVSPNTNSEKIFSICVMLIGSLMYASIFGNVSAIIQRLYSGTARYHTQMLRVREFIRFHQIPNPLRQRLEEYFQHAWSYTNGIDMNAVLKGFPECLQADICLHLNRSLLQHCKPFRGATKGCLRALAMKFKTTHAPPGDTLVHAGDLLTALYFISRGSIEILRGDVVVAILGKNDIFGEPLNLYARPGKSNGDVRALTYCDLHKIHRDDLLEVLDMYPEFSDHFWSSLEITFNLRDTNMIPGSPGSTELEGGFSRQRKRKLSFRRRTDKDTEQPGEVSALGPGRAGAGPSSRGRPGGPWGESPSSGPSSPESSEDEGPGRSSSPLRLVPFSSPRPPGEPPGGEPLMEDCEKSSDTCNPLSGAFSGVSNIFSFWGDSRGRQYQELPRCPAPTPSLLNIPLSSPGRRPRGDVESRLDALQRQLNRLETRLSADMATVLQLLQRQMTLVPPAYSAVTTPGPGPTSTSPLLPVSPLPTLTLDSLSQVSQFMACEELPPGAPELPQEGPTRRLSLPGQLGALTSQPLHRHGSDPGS
In short: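 Thallium flux as potassium surrogate: FluxOR II dye loaded 1 h at room temperature into hERG-expressing U2OS cells, then stimulus buffer added after 10 min. Kinetic 480 nm excitation/540 nm emission read, 2 min.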

[5] = target: Cytochrome P450 3A4 (Homo sapiens) (UniProt P08684); test: Cytochrome P450 Family 3 Subfamily A Member 4 (CYP3A4) small molecule antagonists: luciferase reporter qHTS assay (AID 1671201); further: nearly all actives have a fitted effect of over 50% in size; further: potency means the concentration at half of the fitted maximal effect; on activity change, negative = inhibition: series mostly up to about 120 µM
Cytochrome P450 3A4 (Homo sapiens), sequence (P08684 whole entry, looked up): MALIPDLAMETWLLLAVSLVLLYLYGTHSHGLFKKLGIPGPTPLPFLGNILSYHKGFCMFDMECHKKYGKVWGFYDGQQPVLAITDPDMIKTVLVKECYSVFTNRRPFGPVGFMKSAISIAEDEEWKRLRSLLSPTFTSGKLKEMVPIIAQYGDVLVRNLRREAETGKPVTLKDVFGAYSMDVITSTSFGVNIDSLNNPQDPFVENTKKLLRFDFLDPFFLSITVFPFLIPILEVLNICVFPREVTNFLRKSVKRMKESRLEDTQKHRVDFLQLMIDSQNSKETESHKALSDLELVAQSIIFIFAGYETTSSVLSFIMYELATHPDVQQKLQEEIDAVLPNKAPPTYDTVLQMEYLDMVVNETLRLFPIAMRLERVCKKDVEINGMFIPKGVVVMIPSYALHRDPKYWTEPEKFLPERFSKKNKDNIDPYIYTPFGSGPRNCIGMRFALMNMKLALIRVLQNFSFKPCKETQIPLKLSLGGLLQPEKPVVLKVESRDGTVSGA
In short: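 Recombinant human CYP3A4 converts a proluciferin substrate to luciferin over 1 h at room temperature after NADPH regeneration solution is added (compound preincubated 10 min); detection reagent stops reaction, luminescence read 20 min later as relative units.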

[6] = target: Cytochrome P450 2C9 (Homo sapiens) (UniProt P11712); test: Cytochrome P450 Family 2 Subfamily C Member 9 (CYP2C9) small molecule antagonists: luciferase reporter qHTS assay (AID 1671198); further: nearly all actives have a fitted effect of over 50% in size; further: potency means the concentration at half of the fitted maximal effect; on activity change, negative = inhibition: series mostly up to about 120 µM
Cytochrome P450 2C9 (Homo sapiens), sequence (P11712 whole entry, looked up): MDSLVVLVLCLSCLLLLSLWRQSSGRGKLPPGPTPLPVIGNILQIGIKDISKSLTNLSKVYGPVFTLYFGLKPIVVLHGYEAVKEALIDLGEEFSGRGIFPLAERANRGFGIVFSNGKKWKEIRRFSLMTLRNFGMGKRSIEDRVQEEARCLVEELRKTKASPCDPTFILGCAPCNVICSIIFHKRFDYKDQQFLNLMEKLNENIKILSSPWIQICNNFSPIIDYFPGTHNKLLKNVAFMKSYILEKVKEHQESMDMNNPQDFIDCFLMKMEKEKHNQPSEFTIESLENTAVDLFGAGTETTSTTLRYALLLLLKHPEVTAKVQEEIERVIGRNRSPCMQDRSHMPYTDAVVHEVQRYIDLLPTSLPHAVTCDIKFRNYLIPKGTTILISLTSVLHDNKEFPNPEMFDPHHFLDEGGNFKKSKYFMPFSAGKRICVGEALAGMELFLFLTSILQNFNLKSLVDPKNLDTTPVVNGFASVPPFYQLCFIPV
In short: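 Enzyme-substrate mix preincubated with compound 10 min at room temperature; reaction started with NADPH regeneration solution, 1 h 37C. Luminescent luciferin product read after 20 min detection reagent.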

`CC(C)(C)C(=O)CCc1ccc(Cl)cc1` was tested, and the Potency [1] was “inactive”, the Potency [2] was 7.1 µM (active) and the Potency [3] was 22.4 µM (active). The Potency [4] was “inactive” and the Potency [5] was “inactive”.

With `CC(C)(C)c1ccc(N)cc1` the Potency [1] was “inactive”, the Potency [2] was “inactive” and the Potency [3] was “inactive”. For the same molecule, the Potency [4] was “inactive” and the Potency [5] was 28.3 µM (active).

`CCCCCCCCCCCCCCCC/C=C/C1CC(=O)OC1=O` (stereo unspecified) was tested, and the Potency [2] was 27.4 µM (active), the Potency [4] was “inactive” and the Potency [5] was 15.4 µM (active).

With `CCCCCCCCCCCCCCCC(=O)OC` the activity change, negative = inhibition [2] was -1.98% [at 23.6 µM], the activity change, negative = inhibition [6] was 2.75% [at 23.6 µM] and the activity change, negative = inhibition [3] was -2.98% [at 23.6 µM]. It also gave an activity change, negative = inhibition [4] of -9.56% [at 15.8 µM] and an activity change, negative = inhibition [5] of 2.42% [at 23.6 µM].

With `C=CCCCCCCCCOC(C)=O` the Potency [2] was “inactive”, the Potency [6] was “inactive” and the Potency [4] was “inactive”. For the same molecule, the Potency [5] was “inactive”.

With `COC(=O)c1ccc(C(=O)O)cc1` the Potency [2] was “inactive”, the Potency [3] was “inactive” and the Potency [4] was “inactive”. The Potency [5] was “inactive”.

In the case of `CC(CC(=O)Cl)CC(C)(C)C` (stereo unspecified), the Potency [2] is reported as 80.2 µM (active), the Potency [4] is reported as “inactive” and the Potency [5] is reported as “inactive”.

In the case of `CC(C)(Sc1cc(C(C)(C)C)c(O)c(C(C)(C)C)c1)Sc1cc(C(C)(C)C)c(O)c(C(C)(C)C)c1`, the Potency [4] is reported as “inactive”.

For `CCCCCCCCS(=O)(=O)O`, the Potency [2] was “inactive”, the Potency [3] was “inactive” and the Potency [4] was “inactive”. For the same molecule, the Potency [5] was “inactive”.

With `CC(=O)/C=C/C=C1/C2CCC(C2)C1(C)C` (stereo unspecified) the Potency [3] was 21.9 µM (active) and the Potency [4] was “inactive”.

`C=COCCCCO` was tested, and the Potency [2] was “inactive”, the Potency [4] was “inactive” and the Potency [5] was “inactive”.

In the case of `COc1cc(NS(=O)(=O)c2ccc(N)cc2)ncn1`, the Potency [2] is reported as “inactive”, the Potency [4] is reported as “inactive” and the Potency [5] is reported as “inactive”.

`O=S(=O)(O)c1ccc(Cl)cc1` was tested, and the Potency [2] was 55.3 µM (active), the Potency [6] was “inactive” and the Potency [3] was “inactive”. The Potency [4] was “inactive” and the Potency [5] was “inactive”.

For `N#Cc1ccccc1C#N`, the Potency [2] was “inactive”, the Potency [6] was “inactive” and the Potency [4] was “inactive”. The Potency [5] was “inactive”.

In the case of `CC1(C)S[C@@H]2[C@H](NC(=O)Cc3ccccc3)C(=O)N2[C@H]1C(=O)O` (tested in a mixture with another compound), the Potency [4] is reported as “inactive”.

With `Cc1ccc(N)nc1` the Potency [2] was “inactive”, the Potency [6] was “inactive” and the Potency [4] was “inactive”. The Potency [5] was “inactive”.

For `CC(C)(C)OC(=O)c1ccccc1C(=O)O`, the Potency [2] was “inactive”, the Potency [3] was “inactive” and the Potency [4] was “inactive”. For the same molecule, the Potency [5] was “inactive”.

With `N=C(N)N` the Potency [2] was “inactive”, the Potency [3] was “inactive” and the Potency [4] was “inactive”. For the same molecule, the Potency [5] was “inactive”.

For `NNC(=O)CCCCC(=O)NN`, the Potency [3] was 31.7 µM (active), the Potency [4] was “inactive” and the Potency [5] was 11.2 µM (active).

`C=CCn1cc[n+](C)c1` was tested, and the Potency [2] was “inactive”, the Potency [6] was “inactive” and the Potency [4] was “inactive”. For the same molecule, the Potency [5] was “inactive”.

With `CC1=C(O)C(=O)CO1` the Potency [3] was “inactive”, the Potency [4] was “inactive” and the Potency [5] was “inactive”.

With `C=CCCCCCCCCCCCCCC` the Potency [2] was 18.6 µM (active), the activity change, negative = inhibition [6] was -3.74% [at 23.6 µM] and the activity change, negative = inhibition [4] was 4.07% [at 15.8 µM]. For the same molecule, the activity change, negative = inhibition [5] was -5.46% [at 23.6 µM].

In the case of `CC(CN1CC(=O)NC(=O)C1)N1CC(=O)NC(=O)C1` (stereo unspecified), the Potency [2] is reported as “inactive”, the Potency [6] is reported as “inactive” and the Potency [3] is reported as “inactive”. The Potency [4] was “inactive” and the Potency [5] was “inactive”.

`OCCC(F)(F)C(F)(F)C(F)(F)C(F)(F)C(F)(F)C(F)(F)F` was tested, and the Potency [2] was “inactive”, the Potency [6] was “inactive” and the Potency [3] was 31.7 µM (active). The Potency [4] was “inactive” and the Potency [5] was “inactive”.

With `CN(C)CCCN(C)C` the activity change, negative = inhibition [2] was -19.3% [at 10.5 µM], the activity change, negative = inhibition [6] was -13.3% [at 10.5 µM] and the Potency [3] was 1.95 µM (active). For the same molecule, the activity change, negative = inhibition [4] was 0.578% [at 6.97 µM] and the activity change, negative = inhibition [5] was 12.7% [at 10.5 µM].

In the case of `O=C1CCCc2c(O)cccc21`, the Potency [6] is reported as “inactive”, the Potency [3] is reported as 34.7 µM (active) and the Potency [4] is reported as “inactive”. For the same molecule, the Potency [5] was “inactive”.

`CC(=O)SC[C@@H](C)C(=O)N1CCC[C@H]1C(=O)N[C@@H](Cc1ccccc1)C(=O)O` was tested, and the Potency [2] was “inactive”, the Potency [6] was “inactive” and the Potency [3] was “inactive”. For the same molecule, the Potency [4] was “inactive” and the Potency [5] was “inactive”.

In the case of `O=C(O)CCC(=O)Nc1ccc(S(=O)(=O)Nc2nccs2)cc1`, the Potency [4] is reported as “inactive”.

With `CC(C)(O)CCCC1=CCC(C=O)CC1` (stereo unspecified) the Potency [2] was 10.7 µM (active), the Potency [6] was 60.2 µM (active) and the Potency [3] was 38 µM (active). The Potency [4] was “inactive” and the Potency [5] was 67.5 µM (active).

`CCCCOCCCC` was tested, and the Potency [2] was “inactive”, the Potency [6] was “inactive” and the Potency [4] was “inactive”. For the same molecule, the Potency [5] was “inactive”.

`C/C(=N\O)c1ccc(OCC(=O)N2CCCCC2)cc1` was tested, and the Potency [4] was “inactive” and the Potency [5] was “inactive”.

`NC(=O)CC[C@@H](N)C(=O)O` was tested, and the Potency [4] was “inactive”.

For `CC(C)C(=O)Nc1cccc(C2CN3CCSC3=N2)c1` (stereo unspecified), the Potency [2] was “inactive”, the Potency [3] was “inactive” and the Potency [4] was “inactive”.

For `CCC(C)(C)C`, the Potency [2] was “inactive”, the Potency [3] was 37.7 µM (active) and the Potency [4] was “inactive”. For the same molecule, the Potency [5] was “inactive”.

For `C=CCN(CC=C)CC=C`, the Potency [2] was “inactive”, the Potency [3] was “inactive” and the Potency [4] was “inactive”. For the same molecule, the Potency [5] was “inactive”.

For `CCO/C=C1\N=C(c2ccccc2)OC1=O`, the Potency [2] was 79.4 µM (active), the Potency [3] was 35.5 µM (active) and the Potency [4] was “inactive”. The Potency [5] was “inactive”.

In the case of `CN(C)c1cc(NC(=O)CNC(C)(C)C)c(O)c2c1C[C@H]1C[C@H]3[C@H](N(C)C)C(=O)C(C(N)=O)=C(O)[C@@]3(O)C(=O)C1=C2O`, the Potency [2] is reported as 21.9 µM (active), the Potency [4] is reported as “inactive” and the Potency [5] is reported as “inactive”.

In the case of `Nc1cc(S(=O)(=O)O)ccc1O`, the Potency [6] is reported as “inactive”, the Potency [3] is reported as “inactive” and the Potency [4] is reported as “inactive”. For the same molecule, the Potency [5] was “inactive”.

With `CCC(C)c1nccnc1OC` (stereo unspecified) the Potency [2] was “inactive”, the Potency [6] was “inactive” and the Potency [4] was “inactive”. The Potency [5] was “inactive”.

`C/C=C(\C)C=O` was tested, and the Potency [2] was “inactive”, the Potency [6] was “inactive” and the Potency [3] was 63.6 µM (active). For the same molecule, the Potency [4] was “inactive” and the Potency [5] was “inactive”.
